# Reference: PubChem BioAssay (NCI)
# The panel holds about 83,000 compounds, 20% with a hit somewhere; the sample as a whole holds those more often.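 Values shown are percent growth following 48 h exposure of cells in 96-well plates to a single concentration of compound; below 10 was considered active.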 A number with no mark means an inactive call. The source made the active and inactive calls.
# System: NCI-H522 lung
# Experiment: NCI-60 one-dose screen, 48 h (100 = growth as untreated, 0 = no growth, -100 = all killed)
# Conditions: 10 µM
row,SMILES,growth
1,O=C1Nc2ccccc2/C1=C/c1cn(CC(O)Cn2cc(/C=C3\C(=O)Nc4ccccc43)c3ccccc32)c2ccccc12 (configuration not stated),-17.4% (active)
2,COC(=O)Nc1nc2ccc(C(=O)c3ccccc3N(C)C3COC3)cc2[nH]1,13.1%
3,COC(=O)/C=C/c1cc(O)c2oc(-c3ccc(O)c(O)c3)c(C(=O)OC)c2c1,-0.902% (active)
4,CC(C)OC(=O)[C@H](C)N[P@@](=O)(OC[C@@]1(C)O[C@@H](n2cc(F)c(N)nc2=O)C[C@@H]1O[P@](=O)(N[C@@H](C)C(=O)OC(C)C)Oc1ccccc1)Oc1ccccc1,85.6%
5,COc1cc2ncnc(Nc3ccc4c(cnn4C(=O)Nc4ccccc4)c3)c2cc1OC,89.4%
6,Cc1nnc(/N=C2\NC(=O)/C(=C/C=C/c3ccccc3)S2)s1,1.52% (active)
7,COC(c1ccccc1)C(Br)C(=O)c1ccccc1 (configuration not stated),74.9%
8,O=C1c2ccccc2CCc2ccccc21,86.4%
9,COc1cc2ncnc(-n3ncc4cc(NC(=O)Nc5ccccc5)ccc43)c2cc1OC,19.9%
10,COc1cc(-c2cc3cnccc3c3nc(N)c4ccncc4c23)cc(OC)c1OC,57.1%
11,COc1cc(OC)c(NC(=O)n2ncc3cc(Nc4ncnc5ccccc45)ccc32)cc1Cl,72.1%
12,COc1cc(OC)cc(-c2ccc(-c3ccc(C(=N)N)cc3)s2)c1,-58.2% (active)
13,CC1(C)NCCC[C@]2(C)[C@H]3CC=C4[C@@H]5C[C@](C)(COC(=O)c6ccccc6C(=O)O)CC[C@]5(C)CC[C@@]4(C)[C@]3(C)CC[C@@H]12,79%
14,Nc1ncn([C@@H]2O[C@H](CO)[C@@H](O)C2(F)F)c(=O)n1,86.9%
15,CCOC(=O)c1cc(C(=O)c2ccc(Br)cc2)n2cc(C)cc(C)c12,77.3%
16,Nc1nc2c(c3cnccc13)C(c1cccc(Br)c1)Cc1cnccc1-2 (configuration not stated),3.33% (active)
17,O=C1/C(=C\c2cn(-c3nc(N4CCOCC4)nc(N4CCOCC4)n3)c3ccccc23)c2ccccc2N1c1c(Cl)cccc1Cl,75.3%
18,COc1cc2ncnc(-n3ncc4cc(NC(=O)Nc5ccc(Cl)c(C)c5)ccc43)c2cc1OC,86.9%
19,CC1=C[C@@H]2c3c(c(O)c(O)c4oc5cc(O)cc(O)c5c(=O)c34)[C@@H](c3cc(O)c(O)c4oc5cc(O)cc(O)c5c(=O)c34)[C@@H]2C(C)(C)C1,-60.8% (active)
20,N=C(N)c1ccc(-c2ccc(-c3cc(Cl)cc(Cl)c3)s2)cc1,-41.2% (active)
21,COc1cc2ncnc(-n3ncc4cc(NC(=O)Nc5ccc(Cl)c(Cl)c5)ccc43)c2cc1OC,1.38% (active)
22,COC1=CC(c2ccc[nH]2)=N/C1=C\c1[nH]c(C)c(C(=O)CCCCC(=O)NC(C)(C)C)c1C,-28.1% (active)
23,CC1=NN(c2cccc(Cl)c2)C(=O)/C1=C\c1cn(-c2nc(N3CCOCC3)nc(N3CCOCC3)n2)c2ccccc12,88.9%
24,O=C(Nc1ccccc1)Nc1ccc(Nc2ncnc3sc4c(c23)CCCC4)cc1,93%
25,O=c1c(N=Nc2nccs2)c(-c2ccccc2)[nH]n1-c1nc(-c2ccccc2)cs1,20.9%
26,CCOP1(=O)CC(C)=C(Cl)C(P(=O)(O)O)C1 (configuration not stated),89.7%
27,Cc1ccc(OCCn2ccc(=O)n(CCOc3ccc(Cl)cc3C(=O)c3cc(C)cc(C)c3)c2=O)cc1,23.3%
